Measurements published in ChEMBL document CHEMBL1201862, “PubChem BioAssay data set” (2004).
Among all 58,000 sequences or so, about 4,000 (6.9%) were called active. No cut-off for these calls is given here. The list is a sample of the results. Potency and affinity values are given separately.

system: HCT-15

First: cis-Bis[[(trimethylsilyl)methyl]amino]tetrachloroplatinum(IV), CHEMBL2146191
Second: [Bis(aminomethyl)tetramethylenesilane]dichloropaltinum(II), CHEMBL2146205
The GI50 of the first is 6-fold lower: 3.42 µM for the first, 20.5 µM for the second.

“[Bis(aminomethyl)dimethylsilane]tetrachloroplatinum(IV), CHEMBL2146190” and CISPLATIN, CHEMBL11359 are within 1.5-fold of each other in GI50: 8.45 µM for the first, 7.21 µM for the second.

First: [Bis(aminomethyl)dimethylsilane]dichloroplatinum (II), CHEMBL2146201
Second: [Bis(aminomethyl)tetramethylenesilane]tetrachloropaltinum(IV), CHEMBL2146189
The GI50 of the first is 7.6-fold higher: 27.5 µM for the first, 3.62 µM for the second.

Going from “mu-(1,7-nanodiamine-N,N')bis-(cis-aminedichloroplatimum (II)), CHEMBL2146215” to “[Bis(aminomethyl)pentamethylenesilane]dichloropaltinum(II), CHEMBL2146202”, the GI50 falls from 37.1 µM to 5.21 µM (7.1-fold).

First: [Bis(aminomethyl)pentamethylenesilane]tetrachloropaltinum(IV), CHEMBL2146204
Second: [Bis(aminomethyl)diethylsilane]tetrachloroplatinum(IV), CHEMBL2146203
The GI50 of the first is 2.6-fold lower: 0.953 µM for the first, 2.45 µM for the second.

For “[Bis(aminomethyl)ethylmethylsilane]tetrachloroplatinum(IV), CHEMBL2146192”, the GI50 was 3.5 µM.
